# Screens deposited in PubChem BioAssay by National Center for Advancing Translational Sciences (NCATS).
# A selection: hits, their analogues and other compounds. The true share with any hit is near 8%.
# Gal4-VP16 FLuc = VP16 counterscreen qHTS for inhibitors of ROR gamma transcriptional activity. Drosophila S2 Gal4-VP16 UAS-luciferase, luminescence, 20 h. 310,000 tested, 3.5% active. AID 2546, 2010. Potency, µM (series often up to 53.6 µM), for inactives: top-dose activity, negative = inhibition, hits mostly inhibitors;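 further: Gal4-VP16 expression switched on by copper sulfate through the metallothionein promoter; potency means the concentration at half of the fitted maximal effect; nearly all actives have a fitted effect of over 50% in size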
# RORgamma inh = qHTS for inhibitors of ROR gamma transcriptional activity. Nuclear receptor ROR-gamma (Mus musculus), P51450. Drosophila S2 Gal4-RORgamma UAS-luciferase reporter, 20 h. Potency, µM (highest dose often 53.6 µM), for inactives: top-dose activity change, negative = inhibition, usual class: inhibitors. 310,000 tested, 5.4% active; further: potency means the concentration at half of the fitted maximal effect; nearly all actives have a fitted effect of over 60% in size
# Target sequence (P51450 whole entry, looked up, the tested form may be a part): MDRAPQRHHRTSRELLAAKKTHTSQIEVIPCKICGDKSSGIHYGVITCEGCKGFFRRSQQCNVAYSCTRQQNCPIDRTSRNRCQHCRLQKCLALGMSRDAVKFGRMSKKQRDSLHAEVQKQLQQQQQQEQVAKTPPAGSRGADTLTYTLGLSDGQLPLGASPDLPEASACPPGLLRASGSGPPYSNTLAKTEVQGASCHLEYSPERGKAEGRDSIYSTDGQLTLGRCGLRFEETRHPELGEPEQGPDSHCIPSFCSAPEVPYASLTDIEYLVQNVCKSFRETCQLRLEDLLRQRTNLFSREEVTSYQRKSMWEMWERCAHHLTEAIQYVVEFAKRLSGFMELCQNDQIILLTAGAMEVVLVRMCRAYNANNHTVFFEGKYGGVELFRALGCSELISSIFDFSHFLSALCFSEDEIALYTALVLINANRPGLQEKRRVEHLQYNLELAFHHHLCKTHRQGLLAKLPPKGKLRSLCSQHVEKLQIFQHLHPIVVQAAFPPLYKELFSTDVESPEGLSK
#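 Schneider cells (Drosophila), stable Gal4 DBD–ROR gamma + UAS-luc; 1 hr cmpd preincubation; Cu2+ induction 700 uM final; 20 hr ambient; luminescence.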
# Coupling enz = qHTS Assay for Inhibitors of Fructose-1,6-bisphosphate Aldolase from Giardia Lamblia: Coupling assay counterscreen; coupling enzyme system counterscreen, AmpLite Red fluorescence; 290,000 tested, 0.67% active; activity change, negative = inhibition, % at 58.2 µM, hits read low; in the data active means activity change below about -30%
#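 First, compound is pin-transferred into glyceraldehyde-3-phosphate coupling-enzyme reagent at 57.5 uM final and held 10 min at RT. Next, substrate, coupling system and AmpLite Red are added. After 20 min RT, fluorescence (525/598 nm) is read.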
# ELG1 repair inh = qHTS screen for small molecules that inhibit ELG1-dependent DNA repair in human embryonic kidney (HEK293T) cells expressing luciferase-tagged ELG1. 330,000 tested, 2.3% active. Potency, µM (highest dose often 46.1 µM), inactives show at the highest dose activity change, negative = inhibition, hits mostly inhibitors. HEK293T ELG1-luciferase reporter, luminescence, 16 h; DNA damage induced by 5-fluorouridine; further: potency means the concentration at half of the fitted maximal effect; nearly all actives have a fitted effect of over 55% in size
#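 Cells (2,000 per well) received 5-fluorouridine plus test compound or DMSO and were incubated 16 hr at 37 °C, 5% CO2. Luciferase activity was read by luminescence 30 min after ONE-Glo addition; signal suppression marked inhibition of damage-induced ELG1 function.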
# TSHR antag = Antagonists of the Thyroid Stimulating Hormone Receptor: HTS campaign. TSHR-expressing cells, TSH-stimulated cAMP HTRF, 2 h; hits give low values. activity change, negative = inhibition, % at 11.5 µM. 330,000 tested, 0.2% active. AID 504810, 2011;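 active means activity change below a set negative limit, meaning inhibition stronger than a set level, cut at about -70% in these data; inconclusive means activity change between two set negative limits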
#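 Antagonism was scored as loss of TSH-driven cAMP in TSHR cells, stimulated with 4nM TSH (EC80) for 2 hours at 37 deg C and detected by homogeneous HTRF competition immunoassay.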
# An asterisk follows results filed as active; ? = inconclusive; nt = not tested or not shown; [ ] = another dose, or the depositor's remark. Unless noted, the call rests on the fitted dose curve; in most records, active means well fitted curve in the direction sought with a large enough effect; inconclusive means small, poorly fitted or top-dose-only effect, or another doubt; inactive means no such curve, though single readings can be large; an effect the other way counts as inactive or inconclusive. On the % scale 0 is the no-effect control and ±100 the full control effect.
SMILES,Gal4-VP16 FLuc,RORgamma inh,Coupling enz,ELG1 repair inh,TSHR antag
O=C(CSc1nnc(-c2ccccc2)n1Cc1ccco1)Nc1ccc2c(c1)OCCO2,?,?,7,?,20
COc1ccc(CNc2ccc([N+](=O)[O-])cc2C)cc1,11%,14%,0,21%,-3
Cc1ccc2nc(-c3cccc(N)c3)[nH]c2c1,8.9µM*,7.9µM*,-17,?,3
Cc1c(NC(=O)CSc2nc(N)cc(N)n2)c(=O)n(-c2ccccc2)n1C,nt,nt,nt,11%,16
O=C(N=C1SC2CS(=O)(=O)CC2N1CCc1ccccc1)C1CCCCC1 (stereo not drawn),3%,-18%,nt,-7%,0
CCn1c(C)cc(=S)c2ccccc21,-10%,-12%,-42*,0%,3
Cc1ccc2c(c1)sc1nc(=O)n(-c3ccc(Cl)cc3)c(=O)n12,10%,10%,5,28%,2
O=C(CC1CC2CCC1C2)N1CCN(S(=O)(=O)c2ccccc2C(F)(F)F)CC1 (stereo not drawn),nt,nt,nt,11µM*,-1
CNC(=O)c1cc(Oc2ccc(NC(=O)Nc3ccc(Cl)c(C(F)(F)F)c3)cc2)ccn1,8.9µM*,?,nt,?,?
CCC1=C[C@@H]2CN(C1)Cc1c([nH]c3ccccc13)[C@@](C(=O)OC)(c1cc3c(cc1OC)N(C)[C@H]1[C@@](O)(C(=O)OC)[C@H](OC(C)=O)[C@]4(CC)C=CCN5CC[C@]31[C@@H]54)C2,-15%,24%,-7,nt,nt
Cc1onc(-c2ccccc2Cl)c1C(=O)Nc1nnc(-c2ccc(Cl)cc2Cl)s1,?,14µM*,12,-6%,-8
COc1cc(/C=N/NC(=S)Nc2cccc(S(=O)(=O)N(C)C)c2)cc(OC)c1O,2.8µM*,3.2µM*,-5,21µM*,-13
O=C(Nc1nnc(C2=COCCO2)o1)c1cccc([N+](=O)[O-])c1,4µM*,1µM*,nt,17%,19
CCOc1ccc(NC(=S)NC(=O)/C=C/c2ccco2)cc1,5.6µM*,4µM*,0,?,-4
C=CCNC(=S)Nc1c(C(=O)OC)[nH]c2cc(OC)ccc12,?,2.8µM*,-2,3%,-2
COC(=O)c1ccc(C(NC(=O)OCc2ccccc2)/C(I)=C/[C@@H](C)C(=O)Nc2ccccc2)cc1 (stereo partly drawn),-5%,?,-1,nt,nt
COc1ccc(NC(=O)C2CC2)cc1S(=O)(=O)N1CCOCC1,nt,nt,nt,23%,22
O=C(N/N=C/c1cn(-c2ccccc2)nc1-c1cc2ccccc2o1)c1cccnc1,1.4µM*,4µM*,2,?,-12
Cc1cccc(NC(=O)c2nc[nH]c2C(=O)NCCCCCCNC(=O)c2[nH]cnc2C(=O)Nc2cccc(C)c2)c1,nt,nt,nt,9.2µM*,11
Cc1ccc([N+](=O)[O-])cc1NC(=S)NC(=O)CC(C)(C)C,22µM*,6.3µM*,2,8%,-7
CCN1CCN(Cc2ccc(NC(=O)c3ccc(C)c(NC(=O)c4c[nH]c5cc(C(F)(F)F)ccc5c4=O)c3)cc2C(F)(F)F)CC1,11µM*,6.3µM*,-2,?,-2
CC(C)C(NS(=O)(=O)c1cccc(C(F)(F)F)c1)C(=O)N1CCc2ccccc2C1 (stereo not drawn),-7%,-29%,6,-20%,2
Cc1ccc(OCC(=O)c2cc(C)c(C)cc2C)c([N+](=O)[O-])n1,?,11µM*,-5,?,7
COC(=O)NC(/C=C/c1ccco1)[C@@]1(C(=O)OC)CCCC1=O (stereo partly drawn),5%[10 µM],1%[10 µM],-3,nt,nt
O=C(N/N=C/c1ccc(C(F)(F)F)cc1)c1ccc(O)cc1,4.5µM*,1.8µM*,1,?,0
SMILES,Gal4-VP16 FLuc,RORgamma inh,Coupling enz,ELG1 repair inh,TSHR antag
CC[C@H](C)[C@H](NC(=O)[C@H](Cc1ccc(O)cc1)NC(=O)[C@H](Cc1cnc[nH]1)NC(=O)[C@H](CCCNC(=N)N)NC(=O)[C@H](CC(C)C)NC(=O)[C@H](C)NC(=O)[C@H](CO)NC(=O)[C@H](Cc1ccc(O)cc1)NC(=O)[C@H](Cc1ccc(O)cc1)NC(=O)[C@H](CCCNC(=N)N)NC(=O)[C@H](C)NC(=O)[C@H](CCSC)NC(=O)[C@H](CC(=O)O)NC(=O)[C@H](CCC(=O)O)NC(=O)[C@H](C)NC(=O)[C@@H]1CCCN1)C(=O)N[C@@H](CC(N)=O)C(=O)N[C@@H](CC(C)C)C(=O)N[C@H](C(=O)N[C@H](C(=O)N[C@@H](CCCNC(=N)N)C(=O)N[C@@H](CCC(N)=O)C(=O)N[C@@H](CCCNC(=N)N)C(=O)N[C@@H](Cc1ccc(O)cc1)C(N)=O)[C@@H](C)O)[C@@H](C)CC,-5%,-3%,0,nt,nt
CSc1cccc(NS(=O)(=O)c2ccc(F)cc2)c1,-15%,-17%,1,-10%,5
O=C(CC(=O)N/N=C/c1c(F)cccc1Cl)NCCc1ccccc1,-3%,16%,-8,-16%,-2
Nc1cccc(-c2nc3ncccc3o2)c1,-2%,?,2,?,8
CCN(CC)CCCNC(=O)c1cc2c(Cl)nc3ccccc3c2s1,-19%,-28%,0,0%,8
N#Cc1cc([N+](=O)[O-])ccc1NC(=O)COC(=O)C12CC3CC(CC(C3)C1)C2,-12%,-8%,2,10µM*,-12
CS(=O)(=O)Nc1ccccc1C(=O)NCCSc1ccc(Cl)cc1,10%,331%,2,?,3
O/N=C/c1ccnc(SCc2ccccc2)n1,3.5µM*,0.56µM*,1,?,-8
COC(=O)c1ccc2c(=O)n(CCCCCC(=O)O)c(=O)[nH]c2c1,16µM*,10µM*,2,-2%,1
O=C(Nc1ccncc1)C1COc2ccccc2O1 (stereo not drawn),?,9%,1,-3%,-1
N#Cc1ccc(C(=O)OCC(=O)Nc2cccc(S(=O)(=O)NC3=NCCC3)c2)cc1,nt,nt,nt,5%,-11
COC(=O)C1=C(CN2CCc3ccccc32)NC(=O)NC1c1cc(C)ccc1C (stereo not drawn),2%,0%,-22,13µM*,-2
CC(=O)N1CCC2(CCN(Cc3ccc(C#N)cc3)CC2)CC1,2%,2%,-3,nt,nt
O=C(c1cc(-c2ccccn2)nc2c(Cl)cccc12)N1CCN(S(=O)(=O)c2ccccc2)CC1,-2%,?,-1,18µM*,17
N#C/C(=C/c1ccco1)c1nc2ccccc2s1,5.6µM*,5µM*,-6,?,-4
CCOC(=O)c1cnc(-n2nc(C)cc2C)nc1Nc1ccc(N(C)C)cc1,1.1µM*,0.79µM*,3,15µM*,-3
O=C(CCl)Nc1cc(-c2ccccc2)nn1-c1ccccc1,?,14µM*,1,?,-10
COc1ccccc1CNC(=O)c1ccc2c(=O)n(CC3CCCO3)c(=S)[nH]c2c1 (stereo not drawn),-23%,-39%,8,0%,-2
CCCCCCCNC(=O)c1ccc(N2CCC3(CC2)OCCO3)c([N+](=O)[O-])c1,-16%,25%,-3,18µM*,-10
Cc1ccc(/C=N/n2cc(-c3ccccc3)[nH]c2=S)s1,5µM*,0.45µM*,4,?,8
COc1ccc(-c2cn(-c3ccc(Br)cc3)c3[n+]2CCS3)cc1,?,6%,-3,-18%,10
CN(CC(=O)Nc1ccc(Cl)c(Cl)c1)CC(=O)Nc1ccc2c(c1)OCO2,nt,nt,nt,-13%,22
CC12CCC(=O)N1C(C(=O)NCc1ccccc1Cl)CS2 (stereo not drawn),nt,nt,nt,?,24
Cc1cc2c(c(=O)n1Cc1ccccc1)C1O[C@](c3ccsc3)(Cc3cc(C#N)ccc31)O2,1%[10 µM],-20%[10 µM],-5,nt,nt
COc1cc(/C=N/N(c2ccccc2)c2ccccc2)ccc1O,?,1%,0,-3%,13
